Measurements: ChEMBL document CHEMBL4513141, “CO-ADD screening of NIH (USA) - Clinical Collection” (2021)
Results with a measured potency or affinity are listed apart.

System: Cryptococcus neoformans
Settings: Concentration 20 uM; ASSAY_TEST Inhibition of Fungal Growth; detection method Resazurin; Absorption (OD600-OD570); plate type 384well; NBS; CORNING #3640

Row | Structure (SMILES) | Inhibition
1 | CCCN1CCCC[C@H]1C(=O)Nc1c(C)cccc1C.Cl [ROPIVACAINE HYDROCHLORIDE] | -6.59%
2 | CN(C)CC/C=C1/c2ccccc2COc2ccc(CC(=O)O)cc21.Cl [OLOPATADINE HYDROCHLORIDE] | 4.6%
3 | Cl.O=C1[C@H]2CCCC[C@H]2C(=O)N1CCCCN1CCN(c2nsc3ccccc23)CC1 | -7.18%
4 | COc1ccc(-c2oc3c(CC=C(C)C)c(O[C@@H]4O[C@H](CO)[C@@H](O)[C@H](O)[C@H]4O)cc(O)c3c(=O)c2O[C@@H]2O[C@@H](C)[C@H](O)[C@@H](O)[C@H]2O)cc1 [ICARIIN] | 0.11%
5 | COc1ccc(C2CNC(=O)C2)cc1OC1CCCC1 (stereo unspecified) [ROLIPRAM] | -5.22%
6 | COCCCC/C(=N\OCCN)c1ccc(C(F)(F)F)cc1.O=C(O)/C=C\C(=O)O [FLUVOXAMINE MALEATE] | -8.17%
7 | CC(=O)[C@@]1(O)CC[C@H]2[C@@H]3C[C@H](C)C4=CC(=O)CC[C@]4(C)[C@H]3CC[C@@]21C | -0.94%
8 | CCOC(=O)[C@H](CCc1ccccc1)N[C@H]1CCc2ccccc2N(CC(=O)O)C1=O.Cl [BENAZEPRIL HYDROCHLORIDE] | 0.84%
9 | Cc1ccsc1C(=CCCN1CCC[C@@H](C(=O)O)C1)c1sccc1C.Cl [TIAGABINE HYDROCHLORIDE] | -3.18%
10 | CCN1CCC[C@H]1CNC(=O)c1cc(S(N)(=O)=O)ccc1OC [LEVOSULPIRIDE] | 2.98%
11 | COc1cc2nc(N3CCN(C(=O)C4CCCO4)CC3)nc(N)c2cc1OC (stereo unspecified) [TERAZOSIN] | 0.02%
